Screening data as filed in PubChem BioAssay.
Only some compounds are listed: those with a hit (about 4.4% of all), similar ones and a draw of the others.
PfHsp90 set2: inhibits growth of yeast expressing Plasmodium falciparum Hsp90. S. cerevisiae expressing PfHsp90, BacTiter-Glo ATP, 48 h; yeast lacking PDR1 and PDR3 efflux regulators. inhibition, % at 9.4 µM. 310,000 tested, 0.32% active. AID 504621;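 active = every replicate shows inhibition above about 80%, whatever the replicate mean, limit read from the data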
tim10-1 inh: inhibits growth of tim10-1 mutant yeast. S. cerevisiae tim10-1 ts strain growth, BacTiter-Glo, 24 h. 330,000 tested, 2.2% active. AID 463190. inhibition, % at 20 µM;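 active = inhibition of at least 40%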;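 also: mutant grown at 25 °C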
SUMO Mot1 rescue: blocks SUMOylation pathway, rescuing yeast Mot1-301 growth; S. cerevisiae Mot1-301 growth rescue, ATP luminescence, 38.5C; percent above DMSO median, 100 means doubled; growth rescue, % at 18.8 µM; 320,000 tested, 1% active;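 active = every valid replicate shows activation above 250% relative to neutral control wells; inactive = the rest, any valid replicate at or below 250%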
TIM10 inh: inhibits growth of TIM10 yeast strain; S. cerevisiae TIM10 strain growth, BacTiter-Glo luminescence, 24 h; inhibition, % at 10 µM; 330,000 tested, 1.4% active; AID 463195;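 active = inhibition of 40% or more at the single tested concentration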;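 also: wild-type TIM10 isogenic control strain grown at permissive 25 °C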
tim23-1 inh: inhibits growth of tim23-1 mutant yeast | 330,000 tested, 1.3% active | AID 463212 | S. cerevisiae tim23-1 growth, BacTiter-Glo luminescence, 24 h | inhibition, % at 20 µM;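 active = growth inhibition of the mutant yeast at or above 50%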;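 also: temperature-sensitive mutant grown at 25 °C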
TIM10 conf: TIM10 yeast growth inhibition, confirmed. shares compounds with TIM10 inh. S. cerevisiae tim10 strain growth, BacTiter-Glo luminescence, 24 h. 4,600 tested, 63% active. inhibition, % at 10 µM;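 active = inhibition of yeast growth at or above a set limit in either of two replicates at 10 µM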; also: this counterscreen used the strain with wild-type TIM10
Hits are given with their value; 0 = inactive; - = not tested or not shown; ! = not active in a repeat.

SMILES	PfHsp90 set2	tim10-1 inh	SUMO Mot1 rescue	TIM10 inh	tim23-1 inh	TIM10 conf
O=S(=O)(Nc1cccc(S(=O)(=O)N2CCOCC2)c1)c1cccs1	0	0	0	0	0	-
CC(C)c1ccc(S(=O)(=O)N2CCN(C(=S)NCc3ccco3)CC2)cc1	0	0	0	49.4	0	0
COC(=O)C1=C(C)N(c2ccc(Cl)cc2)/C(=C/c2cccs2)C1=O	0	0	0	47	0	0
CCCN(CCC)c1nc2ccccc2nc1C(C#N)C(=O)OCCOC (stereo unspecified)	0	0	0	0	0	-
CN(C)C1=NC[C@H](Cc2ccccc2)N1CC1CCC(C(C)(C)C)CC1 (stereo partly specified)	0	0	0	0	0	-
CCSc1nc2c([nH]c3ccccc32)c(=O)n1C	0	0	0	0	0	-
O=[N+]([O-])c1ccc(O)c(/C=N/n2cnc3ccccc32)c1	0	0	0	41	0	66
O=C(c1ccccc1Cl)N(C(=O)c1ccccc1Cl)c1nccc(-c2cccs2)n1	0	0	0	41.8	0	0
Cc1cc(C)cc(NC(=S)NCc2ccc3c(c2)OCO3)c1	0	0	-	41.7	0	0
CCCCn1c(N)c(N(CCOC)C(=O)c2cc(-c3ccc(F)cc3)nc3ccccc23)c(=O)[nH]c1=O	-	0	0	0	0	-
CC(C)Oc1ccc(C(=O)Nc2cccc(S(=O)(=O)N3CCCC3)c2)cc1	0	0	0	0	0	-
COc1cccc(-c2nn(C)c3sc(C(=O)NCc4ccc(C)cc4)cc23)c1	0	0	0	0	0	-
COCCNC(=S)Nc1ccc(Cl)c(Cl)c1	0	0	0	0	0	-
COc1ccc(CCN(C)C(=O)c2c(C)noc2C)cc1OC	0	0	0	0	0	-
CC(C)Oc1ccc(C(=O)NC(=S)Nc2ccc(CN3CCOCC3)cc2)cc1	0	0	0	0	0	-
CCNC(=S)N1CCN(c2ccccc2OCC)CC1	0	0	0	0	0	-
COc1cc(NC(=O)Cn2cnc(S(=O)(=O)N3CCOCC3)c2)cc(OC)c1OC	0	0	0	0	0	-
CCOC(=O)c1sc2ncnc(N3CCN(CC)CC3)c2c1C	0	0	0	0	0	-
O=C(N/N=C/c1ccncc1)c1cc2ccccc2o1	0	0	0	42.6	0	35.5
COc1ccc2oc(=O)c(-c3nnc(N)s3)cc2c1	0	0	0	62.4	0	60.4
CC(=O)Nc1ccc(S(=O)(=O)N(C)CC(=O)N/N=C/c2ccncc2)cc1	0	0	0	0	0	-
COc1cccc(NC(=O)Nc2ccc(Cc3ccncc3)cc2)c1	0	0	0	43.7	0	0
Cc1ccc(CSc2nnc(-c3ccncc3)n2N)cc1	-	0	0	42	0	0
O=C(Cn1cnc(S(=O)(=O)N2CCCC2)c1)Nc1ccc(OC(F)(F)F)cc1	0	0	0	0	0	-
Cc1cc(Oc2nnnn2-c2ccccc2)ccc1Cl	-	0	0	40	0	30
SMILES	PfHsp90 set2	tim10-1 inh	SUMO Mot1 rescue	TIM10 inh	tim23-1 inh	TIM10 conf
Cc1cccc(NC(=O)C2CC2c2ccccc2)c1C (stereo unspecified)	0	0	0	0	0	-
CC(=O)Nc1ccc(S(=O)(=O)N2CCSC2c2ccco2)cc1 (stereo unspecified)	-	0	0	0	0	-
CC1CCCCC1NC(=O)CCS(=O)(=O)c1ccc(Cl)cc1 (stereo unspecified)	0	0	0	0	0	-
O=C(OC1CCCCC1=O)c1cc(S(=O)(=O)N2CCOCC2)ccc1F (stereo unspecified)	0	0	0	0	0	-
CCOC(=O)c1ccc(N2C(=O)CC(N(C)CCc3ccc(OC)c(OC)c3)C2=O)cc1 (stereo unspecified)	112.2	0	0	43.3	0	45.8
N#C/C(=C\c1ccccc1)C(=O)Nc1nncs1	0	0	0	0	0	-
O=[N+]([O-])c1ccc(Sc2n[nH]c(-c3ccccc3)n2)nc1	0	0	0	44.9	0	0
O=C1c2ccccc2C(=O)C1c1ccc2ccccc2n1	-	0	0	58	0	46
Cc1ccc(C(=O)O/N=C/c2c(N3CCOCC3)n(C)c3ccccc23)cc1	0	0	0	42	0	32
Cc1c(Cl)cnc(NC(=O)COC(=O)/C=C/c2ccco2)c1Cl	0	0	-	0	0	-
CCN(CC)S(=O)(=O)c1ccc(N/N=C(\C)c2ccc(OC)cc2O)nc1	0	0	0	42	0	40
COc1ccc(NC(=O)O/N=C2/CCCc3ccc(OC)cc32)cc1	0	0	0	0	0	-
COC(=O)C1=C(C)N(c2ccc(C)c(C)c2)/C(=C/c2cccs2)C1=O	0	0	0	50	0	47
O=C(COc1ccccc1Cl)N1CCN(C(=O)c2ccco2)CC1	0	0	0	0	0	-
O=C(NCCOc1ccccc1)c1cc([N+](=O)[O-])ccc1N1CCOCC1	0	0	0	0	0	-
CC(C)[C@H](NS(=O)(=O)c1cccc(Cl)c1)C(=O)OCC(=O)N1CCN(c2ccccc2)CC1	0	0	0	47.0	0	0
c1ccc(CNc2ncnc3ccccc23)cc1	0	0	0	81.1!	0	0
S=c1[nH]nc(COc2ccc(Cl)cc2)n1C1CCCCC1	0	0	0	40.4	0	0
C[C@]12C(=O)N(c3ccc(F)cc3)C(=O)N1[C@H]1c3ccccc3OC[C@@H]1[C@H]2c1ccccc1	0	0	0	43.7	0	42.6
CC(=O)NCCC1CCN(C(=O)C2CCC(=O)N(C3CCCC3)C2)CC1 (stereo unspecified)	0	0	0	0	0	-
O=C(NCc1csc(-c2cccs2)n1)Nc1ccc(C(F)(F)F)cc1	-	0	0	0	0	-
CCCN(Cc1ccccc1)C(=S)NC(=O)c1ccccc1[N+](=O)[O-]	0	0	0	43.9	0	40.3
CC1C(=O)OC(c2ccc(Br)cc2)C(C)(C)C1=O (stereo unspecified)	0	0	0	0	0	-
CCN(C1CCCCC1)S(=O)(=O)c1ccc(OC)c(C)c1	0	0	0	0	0	-
COc1ccc(CCCC(=O)N/N=C/c2cccc(OC)c2O)cc1C	0	0	0	55	0	0
SMILES	PfHsp90 set2	tim10-1 inh	SUMO Mot1 rescue	TIM10 inh	tim23-1 inh	TIM10 conf
Cc1ccc(C)c(NC(=S)NCc2ccc3c(c2)OCO3)c1	0	0	0	40.8	0	0
S=c1nc(-c2sccc2OCc2ccc(Cl)cc2Cl)[nH][nH]1	0	0	0	41	0	29
COC(=O)C1=C(C)N(c2ccccc2)/C(=C/c2cccs2)C1=O	0	0	0	51	0	35
CCN(CCCNC(=O)CNC(=O)c1nn(-c2ccc(OC)cc2)c(=O)c2ccccc12)c1cccc(C)c1	0	0	0	0	0	-
Oc1ccc(/C=N/n2c3ccccc3c3ccccc32)cc1	0	0	-	44	0	75
Cc1cc(-c2nnc(SCC(=O)Nc3ccccc3)n2C)no1	0	0	0	53.6	0	0
